Screening data from PubChem BioAssay.
PLC-beta3 inh: PLC-beta3 (human) inhibition, primary screen; Q01970; Purified PLC-beta3, fluorogenic substrate, fluorescence; inhibition, % at 12.2 µM; actives 0.18% (n = 370,000); AID 720704; in the data active = inhibition above about 11%;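 note: 0% = median of compound wells on plate and 100% = full blocker control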
FAS TE block: FAS thioesterase (human) inhibition. P49327. recombinant FAS-TE, OMFH fluorogenic substrate, fluorescence endpoint. inhibition, % at 15 µM. actives 0.67% (n = 360,000);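 active = compounds whose normalised, plate-corrected inhibition of enzyme fluorescence in the single-dose primary screen is 50% or more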;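 note: 0% = DMSO with enzyme and 100% = substrate without enzyme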
PLCg1 inh: PLC-gamma1 (human) inhibition, primary screen; actives 0.84% (n = 370,000); inhibition, % at 12.2 µM; AID 720700; P19174; purified PLC-gamma1, fluorogenic substrate, fluorescence
Cardio protect: protects H9c2 cardiomyocytes from peroxide injury | H2O2 injury protection, ATPLite, 2 h | protection from H2O2 cell death, % at 20 µM | actives 0.63% (n = 360,000) | AID 588492;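 active = compounds giving at least 50% protection of heart cells from peroxide-induced death in the single-dose screen, raw or plate-pattern-corrected value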;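 note: 0% = DMSO wells with peroxide and 100% = DMSO wells without peroxide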
FAS-TE inh conf: FAS thioesterase (human) inhibition, confirmation; shares compounds with FAS TE block; actives 45% (n = 2,300); recombinant FAS-TE, OMFH fluorogenic substrate, fluorescence; AID 624325; inhibition, % at 15 µM;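 active = compounds inhibiting the enzyme by at least 50% at 15 µM in any one of the replicates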;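 note: 0% = enzyme with DMSO only and 100% = wells lacking enzyme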
PLCg1 ctr: counter-screen for PLC-beta3 inhibitors: inhibitors of human PLC-gamma1; purified PLC-gamma1, fluorogenic substrate, fluorescence; shares compounds with PLCg1 inh; actives 3.1% (n = 3,300); inhibition, % at 12.3 µM
PLCbeta3 conf: human PLC-beta3 inhibition, confirmation. shares compounds with PLCg1 inh. purified PLC-beta3, fluorogenic substrate fluorescence. inhibition, % at 12.3 µM. actives 1% (n = 3,300). AID 743261; in the data active = inhibition above about 11%
* marks the source's active call; other numbers are inactive results; / = no result given. An excerpt weighted towards active compounds, which were near 2.2% of everything screened. Cut-off read from the data, not from the text of the source, unless noted: active = inhibition above about 9.5%; inactive = the rest.

SMILES	PLC-beta3 inh	FAS TE block	PLCg1 inh	Cardio protect	FAS-TE inh conf	others
O=S(CC(O)c1ccccc1)c1ccccc1 (stereo unspecified)	-3	-2	0	8	/
CC(C)(C)c1ccc(/C=N/NC(=S)NC2CCCCC2)cc1	6	53*	11*	-32	45*	PLCg1 ctr=1;PLCbeta3 conf=-4
O=C1N2Cc3ccccc3C2CS(=O)(=O)N1CCc1ccccc1 (stereo unspecified)	0	/	1	/	/
COc1cc(-c2csc(N3CCC(C(N)=O)CC3)n2)cc(OC)c1OC	-1	/	-1	/	/
C[C@@]12C[C@@H]3C(=O)N(Cc4ccccc4)CC(=O)N3[C@@H]1N(S(=O)(=O)c1ccccc1)c1ccccc12	-3	/	3	/	/
Cc1onc(-c2c(Cl)cccc2Cl)c1-c1nc2cc(Cl)ccc2c(=O)o1	-11	54*	-10	-4	3
O=C(N/N=C\c1ccc(Cl)cc1)C1=NOC2COC3(CCN(c4ccc([N+](=O)[O-])cc4)CC3)OCC12 (stereo unspecified)	13*	69*	14*	-11	19	PLCg1 ctr=-19;PLCbeta3 conf=-24
O=[N+]([O-])c1ccc(CSc2ccc(S(=O)(=O)N3CCCC3)cn2)cc1	/	58*	/	3	54*
COc1ccc([C@@H]2[C@@H]3C(=O)N(C(C)(C)C)C(=O)[C@@H]3[C@]3(Cc4ccccc4)C(=O)N(c4cccc(F)c4)C(=O)N23)cc1	1	52*	-1	4	-4
COc1ccc(-c2csc(N3C(=O)C4C5c6ccccc6C(c6ccccc65)[C@@H]4C3=O)n2)cc1 (stereo partly specified)	3	59*	1	-6	13
O=C(N/N=C/c1ccc(OC(=O)c2ccccc2Cl)cc1)c1ccccn1	/	-7	/	-1	/
COc1ccc(C2C(C#N)=C(C)NC3=C2C(=O)c2ccccc23)cc1 (stereo unspecified)	-19	23	-16	15	/
Cc1ccc(Nc2nnc(-c3ccc(N4CCOCC4)c([N+](=O)[O-])c3)c3ccccc23)cc1	1	64*	1	7	13
CCCNC(=O)c1ccc(N2CCC3(CC2)CC(c2cccc(Br)c2)=NO3)c(NC(=O)c2c(Cl)cccc2Cl)c1	2	54*	0	0	16
OCC[C@H]1C[C@@H](O)[C@H](O)[C@]2(CCc3ccccc3O2)O1	11*	-6	9	10	/	PLCg1 ctr=-5;PLCbeta3 conf=1
Cc1cccc(Oc2cc(NC(=O)Cn3cnc([N+](=O)[O-])n3)cc([N+](=O)[O-])c2)c1	5	59*	11*	-11	44	PLCg1 ctr=5;PLCbeta3 conf=2
COc1ccc2ccccc2c1/C=N/NC(=S)Nc1cc(S(=O)(=O)N2CCOCC2)ccc1N1CCOCC1	-9	92*	-4	0	27
CCc1ccc(NC(=O)C(C)OC(=O)c2cccc(S(=O)(=O)N3CCc4ccccc4C3)c2)cc1 (stereo unspecified)	0	52*	2	-6	20
C[C@H]1CCC[C@]2(O[C@@H](CCO)C[C@@H](O)[C@@H]2O)O1	7	-16	9.9*	4	/	PLCg1 ctr=-5;PLCbeta3 conf=2
Cn1c(-c2ccccc2)cc(=O)cc1-c1ccccc1	4	-5	0	1	/
O=C(Cn1ccccc1=S)c1ccc(Cl)c(Cl)c1	-6	7	0	0	/
Cc1ccc(S(=O)(=O)N2C[C@H]3N(C(=O)OC(C)C)N(C(=O)OC(C)C)C[C@H](OC(=O)NCC4CCCCC4)[C@@]3(O)C2)cc1	/	14	/	-5	/
COC(=O)C1(F)C(=O)NC(=O)NC1OC (stereo unspecified)	7	/	4	/	/
Cc1ccc(C(C(=O)NCc2ccccc2)N(Cc2cccs2)C(=O)c2ccc3c(c2)OCCO3)cc1 (stereo unspecified)	0	51*	-2	56*	32
COc1ccc(S(=O)(=O)N2CCC(CN3C(=O)c4cccc5cccc(c45)C3=O)CC2)cc1	6	63*	4	-6	25
SMILES	PLC-beta3 inh	FAS TE block	PLCg1 inh	Cardio protect	FAS-TE inh conf	others
COc1ccccc1C(=O)N(CN1CCCC1=O)c1cccc(Cl)c1	0	-6	0	1	/
CNC(=S)N(Cc1ccc(OC)cc1)C1CC(=O)N(c2ccc(Cl)cc2)C1=O (stereo unspecified)	3	62*	9.6*	-1	70*	PLCg1 ctr=8;PLCbeta3 conf=8
Cc1oc2c(c(C)nn2-c2ccccc2)c(=O)c1Cl	-1	/	6	/	/
COc1cccc(/C=N/NC(=O)CNC(=O)COc2ccccc2)c1O	-63	2	-45	29	/
Cc1cc(C)cc(OCC(=O)NCC2CCCO2)c1 (stereo unspecified)	-2	-6	-1	5	/
Cc1ccc(Cn2c(SCCN3CCOCC3)nc3c2c(=O)n(C)c(=O)n3C)cc1	-1	-2	5	36	/
COc1ccc(/C=C/S(=O)(=O)NCc2ccccc2)c(CNC(=O)OC(C)(C)C)c1	-4	/	1	/	/
COc1ccc(S(=O)(=O)N(C)C)cc1NC(=O)[C@H](Cc1ccccc1)N1C(=O)c2ccccc2C1=O	5	65*	9.8*	5	38	PLCg1 ctr=1;PLCbeta3 conf=4
O=S(=O)(c1ccc(-c2csc(Nc3ccc(F)cc3)n2)cc1)N1CCCC1	-143	65*	-117	-12	46*
Cc1cc(C)cc(NC(=O)CCNC(=O)c2ccc([N+](=O)[O-])cc2)c1	-3	69*	10*	6	16	PLCg1 ctr=-8;PLCbeta3 conf=-6
C[C@@H]1CN([C@@H](C)CO)C(=O)c2cccc(NC(=O)Nc3cccc4ccccc34)c2O[C@H]1CN(C)S(=O)(=O)c1ccc2c(c1)OCCO2	-17	/	-18	/	/
Cc1ccc(S(=O)(=O)N2CCN(C(=O)c3ccc(N4CCC(C)CC4)c([N+](=O)[O-])c3)CC2)cc1	-3	54*	1	-14	14
COc1ccc(C2C(C#N)=C(C)NC(C)=C2C#N)c(OC)c1	-24	-1	-16	12	/
CNS(=O)(=O)c1ccc2c(c1)C(=O)c1cc(S(=O)(=O)NC)ccc1CC2	3	82*	-1	4	91*
COc1cc(OC)c(OC)cc1CNC(=O)c1cc(S(=O)(=O)N2CCOCC2)ccc1F	-2	-6	-1	0	/
COCCCN1C(=O)[C@H](CC(=O)N2CCOCC2)[C@]2(C(=O)OC)CCCCC=C12	3	/	-1	/	/
O=C(Nn1c(-c2ccc(Br)cc2)nc2ccccc2c1=O)c1ccc([N+](=O)[O-])cc1	2	65*	0	-10	45*
